# Most compounds without a hit are left out; they make up all but 10% or so of the library.
# G9a block: qHTS Assay for Inhibitors of Histone Lysine Methyltransferase G9a; G9a H3K9 monomethylation, AlphaScreen, 2 h; Histone-lysine N-methyltransferase EHMT2 (Homo sapiens), Q96KQ7; Potency, µM (titrated, usually from 102 µM), without a hit: top-dose activity, negative = inhibition, usual class: inhibitors; AID 504332, 2011; actives 8.8% (n = 350,000); also: potency is read from the fitted curve at half-maximal effect; % is scaled to controls: 0 for no effect and ±100 for the full control effect; nearly all actives have a fitted effect of over 75% in size
#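 Enzyme 20 nM + cpd, 15 min RT; add b-H3K9 pep 500 nM / SAM 20 uM; 2 h RT; anti-H3K9me1 Ab 0.5 ug/mL + SA donor / anti-rabbit acceptor beads 20 ug/mL each, 10 min; AlphaScreen read.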
# JMJD2A Tudor inh: qHTS Assay for Inhibitors of JMJD2A-Tudor Domain; Lysine-specific demethylase 4A (Homo sapiens), O75164; AlphaScreen JMJD2A-Tudor / H3K4me3 peptide binding; Potency, µM (doses to about 114 µM), for the others: at the highest dose activity change, negative = inhibition, most hits filed as inhibitors; actives 4.4% (n = 390,000); AID 504339, 2011; also: potency is read from the fitted curve at half-maximal effect; % is scaled to controls: 0 for no effect and ±100 for the full control effect; nearly all actives have a fitted effect of over 50% in size
# HP1b chromo inh: HTS for Inhibitors of HP1-beta Chromodomain Interactions with Methylated Histone Tails. AlphaScreen HP1-beta / biotin-H3K9me3 peptide binding. Potency, µM (top dose mostly 114 µM), for the others: at the top dose activity change, negative = inhibition, usual class: inhibitors. actives 0.56% (n = 390,000). AID 540317, 2011; also: potency is read from the fitted curve at half-maximal effect; nearly all actives have a fitted effect of over 70% in size
#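 AlphaScreen: HP1-beta (50 nM) preformed 30 min with biotin-H3(1-18)K9me3 peptide (50 nM) in PBS pH 7.4, 0.01% Tween-20. Compound added for 30 min at RT, then streptavidin donor/nickel chelate acceptor beads (10 ug/mL) for 30 min.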
# CtBP-E1A blk: qHTS Assay for Inhibitors of the CtBP/E1A Interaction; CtBP / adenovirus E1A interaction (AlphaScreen); AlphaScreen GST-E1A/His-CtBP binding, 1536-well; active compounds read low; activity change, % (test concentration not listed); actives 0.49% (n = 340,000); AID 651724, 2012; in the data active = activity change below about -65%; inconclusive = mostly about -30% to -63%; also: % is scaled to controls: 0 for no effect and ±100 for the full control effect
#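 In 5 uL wells, 23 nL compound meets equimolar GST-E1A and His-CtBP (5X stock 125 nM each) for 2 h, 37 °C. Beads (5X, 50 ug/mL) then 1 h, 37 °C, dark.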
# BAZ2B inh: qHTS Assay for Inhibitors of BAZ2B; AlphaScreen BAZ2B-H3K14Ac peptide displacement; Potency, µM (doses to about 114 µM), for inactives: at the highest dose activity change, negative = inhibition, most hits filed as inhibitors; actives 4.4% (n = 360,000); AID 504333, 2011; also: potency is read from the fitted curve at half-maximal effect; % is scaled to controls: 0 for no effect and ±100 for the full control effect; nearly all actives have a fitted effect of over 60% in size
# Target sequence (Q9UIF8 whole entry, looked up): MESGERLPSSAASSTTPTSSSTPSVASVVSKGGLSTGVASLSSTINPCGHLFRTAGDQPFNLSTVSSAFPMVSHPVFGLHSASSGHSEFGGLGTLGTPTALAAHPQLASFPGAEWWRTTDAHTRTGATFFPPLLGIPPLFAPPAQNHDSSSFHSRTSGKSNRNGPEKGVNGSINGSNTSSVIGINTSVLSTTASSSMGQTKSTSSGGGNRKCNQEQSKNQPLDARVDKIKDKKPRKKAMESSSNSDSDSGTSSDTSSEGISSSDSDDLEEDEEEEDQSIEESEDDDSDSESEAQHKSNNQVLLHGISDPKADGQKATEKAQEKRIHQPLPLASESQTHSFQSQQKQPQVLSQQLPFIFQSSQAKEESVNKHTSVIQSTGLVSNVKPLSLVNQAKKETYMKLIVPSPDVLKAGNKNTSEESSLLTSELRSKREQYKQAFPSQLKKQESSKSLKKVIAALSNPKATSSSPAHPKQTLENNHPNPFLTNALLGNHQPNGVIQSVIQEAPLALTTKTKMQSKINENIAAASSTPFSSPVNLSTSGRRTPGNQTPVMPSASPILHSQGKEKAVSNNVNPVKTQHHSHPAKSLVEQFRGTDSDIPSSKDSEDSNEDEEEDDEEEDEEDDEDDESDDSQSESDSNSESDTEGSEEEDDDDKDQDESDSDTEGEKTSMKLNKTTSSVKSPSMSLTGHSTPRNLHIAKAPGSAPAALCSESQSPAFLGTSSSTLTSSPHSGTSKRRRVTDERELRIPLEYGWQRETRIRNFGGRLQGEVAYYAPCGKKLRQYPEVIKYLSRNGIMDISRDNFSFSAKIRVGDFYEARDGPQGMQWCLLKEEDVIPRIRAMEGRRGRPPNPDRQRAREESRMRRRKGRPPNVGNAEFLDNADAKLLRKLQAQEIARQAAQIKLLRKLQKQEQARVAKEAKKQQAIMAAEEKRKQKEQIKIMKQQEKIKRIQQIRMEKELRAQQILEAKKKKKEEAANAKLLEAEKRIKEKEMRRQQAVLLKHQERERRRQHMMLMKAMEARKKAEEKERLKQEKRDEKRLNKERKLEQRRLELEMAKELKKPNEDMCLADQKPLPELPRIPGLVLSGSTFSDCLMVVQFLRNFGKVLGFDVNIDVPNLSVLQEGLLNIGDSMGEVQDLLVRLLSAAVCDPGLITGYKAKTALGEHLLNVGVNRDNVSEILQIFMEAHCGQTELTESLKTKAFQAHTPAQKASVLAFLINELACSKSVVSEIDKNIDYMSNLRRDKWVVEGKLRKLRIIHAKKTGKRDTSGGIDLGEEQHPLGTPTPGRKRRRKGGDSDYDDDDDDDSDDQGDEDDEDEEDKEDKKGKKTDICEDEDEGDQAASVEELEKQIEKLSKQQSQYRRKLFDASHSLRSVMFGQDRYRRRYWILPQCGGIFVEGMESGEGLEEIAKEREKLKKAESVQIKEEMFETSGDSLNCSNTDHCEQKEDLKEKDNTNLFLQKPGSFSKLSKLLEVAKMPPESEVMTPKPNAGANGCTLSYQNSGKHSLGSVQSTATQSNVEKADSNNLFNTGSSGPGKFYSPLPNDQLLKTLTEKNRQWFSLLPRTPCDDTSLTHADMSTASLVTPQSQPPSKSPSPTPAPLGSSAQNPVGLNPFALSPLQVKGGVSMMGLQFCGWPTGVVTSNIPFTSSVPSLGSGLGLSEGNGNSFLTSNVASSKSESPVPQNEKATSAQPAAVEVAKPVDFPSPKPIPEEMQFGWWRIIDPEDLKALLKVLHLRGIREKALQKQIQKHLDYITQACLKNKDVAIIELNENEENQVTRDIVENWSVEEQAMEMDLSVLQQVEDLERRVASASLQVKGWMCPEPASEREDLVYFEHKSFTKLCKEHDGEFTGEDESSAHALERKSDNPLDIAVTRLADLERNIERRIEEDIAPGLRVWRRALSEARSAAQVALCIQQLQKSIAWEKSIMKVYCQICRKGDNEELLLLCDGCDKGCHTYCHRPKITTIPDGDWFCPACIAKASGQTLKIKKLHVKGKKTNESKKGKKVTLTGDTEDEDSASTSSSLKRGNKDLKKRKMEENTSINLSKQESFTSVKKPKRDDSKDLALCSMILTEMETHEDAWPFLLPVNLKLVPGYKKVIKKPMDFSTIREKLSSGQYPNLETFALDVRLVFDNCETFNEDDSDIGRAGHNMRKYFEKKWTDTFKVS
#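 AlphaScreen displacement: compounds (up to 110uM) incubated 30 min at room temperature with a preformed 50 nM BAZ2B/50 nM biotinylated H3K14Ac peptide complex in PBS pH 7.4 with Tween-20. Donor and acceptor beads at 10 ug/mL final added, 20 min light-protected before reading.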
# Six1-Eya2 blk: qHTS Assay for Inhibitors of the Six1/Eya2 Interaction. Homeobox protein SIX1 (Homo sapiens) + Protein phosphatase EYA2 (Homo sapiens), …. AID 651725, 2012. actives 0.56% (n = 360,000). AlphaScreen GST-Six1/His-Eya2 binding, biochemical; active compounds read low. activity change, % (concentration not given with the values); in the data active = activity change below about -65%; inconclusive = mostly about -30% to -63%; also: % is scaled to controls: 0 for no effect and ±100 for the full control effect
#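 AlphaScreen with GST-Six1 and His-Eya2 (5X mix: 250 nM and 500 nM), glutathione donor and nickel acceptor beads; buffer 50 mM Tris pH 8.0, 300 mM NaCl, 1 mM TCEP; 1 h at 37 C in the dark.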
# The depositor's hits bear a star; ? = inconclusive; . = no result shown; ! = not active in a repeat; [ ] = dose if it differs, or a comment. Unless noted, calls follow the shape of the dose curve; as a rule, active = well fitted inhibition curve with a large enough effect; inconclusive = small, poorly fitted or top-dose-only effect; inactive = no such curve, though single readings can be large or run the other way.
SMILES,G9a block,JMJD2A Tudor inh,HP1b chromo inh,CtBP-E1A blk,BAZ2B inh,Six1-Eya2 blk
COc1ccc(C(NC(=O)/C=C\c2ccco2)c2ccc(OC)c(OC)c2)cc1 (stereo unspecified),25µM*,50µM*,-40%,-4,-33%,-3
Cc1ccc(OCC(=O)N(C)CCc2ccccn2)cc1,20%[2.33 µM],10µM*,-16%,8,?,6
COc1cc(/C=N/O)cc(Br)c1OC,11%[59 µM],-19%[57.1 µM],67%,0,4%,1
COCCCn1c(O)c(/C=C2\N=C(C#N)C(=Nc3ccc(C)cc3)O2)sc1=S,?,?,?,-12,10µM*,-20
Cc1ccc(C2(C)NC(=O)N(CC(=O)Nc3ccc(S(=O)(=O)Nc4nccs4)cc3)C2=O)cc1 (stereo unspecified),?,-23%,-7%,0,-28%,-12
C[n+]1nc(Nc2cccc3ccccc23)sc1-c1ccc(C(=O)O)cc1,2%[12.7 µM],.,.,.,0%,.
Cc1ccc(CNC(=O)CCN2C(=O)COc3ccc(C)cc32)cc1,3%[59 µM],5%,36%,.,0%,.
Cc1ccc2nc(-c3ccc(C)s3)c(Nc3ccc4c(c3)OCCO4)n2c1,-29%[59 µM],?,7%,.,.,.
S=c1[nH]nc(-c2ccccn2)n1/N=C/c1cccc(Cl)c1,1.6µM*,20µM*,-14%,?,28µM*,?
O=C(CCCC(=O)N1CCCc2ccccc21)N1CCCc2ccccc21,21%,-9%,27%,0,10%,-1
CCC(=O)N1c2ccc(S(=O)(=O)CCC(=O)Nc3ccc(OC)cc3OC)cc2CC1C (stereo unspecified),40µM*,?,25%[57 µM],.,-27%,1
CN(C)c1ccc(C(CNS(=O)(=O)c2ccc(Br)cc2)N2CCOCC2)cc1 (stereo unspecified),?,?,?,.,45µM*,.
CN1CCN(C(=S)Nc2cc([N+](=O)[O-])ccc2Cl)CC1,3.2µM*,?,-4%,2,-28%,7
Cc1cc(C)c(OCCOCCN2CCCC2)c(C)c1,.,?,?,-8,.,0
O=C(NCc1cccs1)c1ccc(CSc2nc3ccncc3n2Cc2cccc(F)c2)cc1,?,-21%,34%,.,-4%,.
COc1ccc(S(=O)(=O)/N=C2/NC(=O)/C(=C/c3ccco3)S2)cc1,?,?,12%,17,?,-13
CC(=O)c1cc(CN2CCC(N3CCC(C(=O)N4CCCC4)CC3)CC2)cs1,11µM*,4%[11.4 µM],32%,.,-35%,12
Cn1c2c(c3cnc4cc(Cl)ccc4c31)CN(Cc1ccc(Cl)cc1)CC2,.,-15%[57.1 µM],11%[57 µM],.,.,.
Cc1cccc(OCc2n[nH]c(=S)o2)c1,10µM*,?,13%,-1,-39%,0
N#CC1=C2C=CC=CN2CC1=O,4µM*,8.9µM*,-23%,-9,50µM*,-2
CCOc1ccccc1-n1nnc(-c2nsc(NC(=O)c3ccc(C)cc3)n2)c1C,0%[59 µM],-23%,12%,.,1%,.
CCOC(=O)c1ccc(NC(=O)c2c(NCc3cc(OC)ccc3OC)sc3c2CCC3)cc1,5µM*,-20%,29%,.,-13%,.
COCCN(CC(=O)NCc1ccc2c(c1)OCO2)C(=O)CCC(=O)Nc1nccs1,4%[59 µM],14%,66%,4,9%,0
CC(=O)Nc1ccc(-c2sc(Nc3cccc4ccccc34)n[n+]2-c2ccccc2)cc1,45µM*,-33%,23%,21,?,3
COc1ccc(-c2nc(=S)[nH][nH]2)cc1OC,0.56µM*,2.8µM*,?,.,56µM*,0
SMILES,G9a block,JMJD2A Tudor inh,HP1b chromo inh,CtBP-E1A blk,BAZ2B inh,Six1-Eya2 blk
CCNC(=S)N1CCN(Cc2ccccc2)CC1,16µM*,8.9µM*,?,11,50µM*,1
COc1ccc(CC(=O)N(C)CC(=O)Nc2ccccc2SC)cc1,-4%[59 µM],28µM*,-6%,3,2%,0
Cc1cc(COc2ccccc2O)on1,71µM*,2%,47%,7,6%,-3
COc1ccc(C2(c3ccc(OC)cc3)NC(=O)N(CC(=O)Nc3ccc(N4CCOCC4)cc3)C2=O)cc1,40µM*,?,?,-2,?,-27
O=C1c2ccccc2C(=O)N1OS(=O)(=O)c1ccccc1,4µM*,.,.,.,-11%,.
CC1CCC(C(=O)NC(C(=O)NCc2cccnc2)C(C)C)CC1 (stereo unspecified),6%,-7%,35%,-1,3%,0
CCC(NC(C)C)C(O)c1ccc(O)c(O)c1 (stereo unspecified),27µM*!,?,7%,6,?,6
Cc1c(C(=O)NCCn2ccc3ccccc32)cccc1[N+](=O)[O-],-43%,-18%,25%,0,.,-2
Cc1ccc(NC(=O)CSc2nnc(-c3ccncc3)s2)cc1,22%,-14%,12%,2,-19%,9
CCCCOC(=O)Nc1ccc(N2CCCCC2)cc1,7.9µM*,28µM*,?,-25,?,?
COc1ccccc1N1CCN(CC(=O)Nc2ccc(CN3CCCCC3)cc2)CC1,10µM*,4µM*,?,-6,50µM*,-1
O=C(Nc1ccncc1)Nc1cccc(C(F)(F)F)c1,-10%,-11%,36%,5,1%,0
Cc1ccc(C2=NN(C(=O)CNCCO)C(c3cccs3)C2)cc1 (stereo unspecified),-7%,12%,57%,.,-27%,-1
Cc1ccc2nc(-c3ccncc3)c(Nc3ccc(C(C)C)cc3)n2c1,-7%[59 µM],-16%,34%,.,-11%,.
Cc1c(C(=O)N(Cc2ccc(N(C)C)cc2)CC2CCCO2)oc2ccccc12 (stereo unspecified),14µM*!,28µM*,?,?,11µM*,?
O=C1NC(=S)S/C1=C\c1ccc(SCc2ccco2)o1,10µM*,6.3µM*,11µM*,-11,18µM*,?
